Data taken from PubChem BioAssay (NCATS).
Inconclusive results are not listed. Active and inactive are the calls of the source. Calls come from the whole dose curve; as a rule, active = well fitted curve in the direction sought with a large enough effect; inconclusive = small, poorly fitted or top-dose-only effect, or another doubt; inactive = no such curve, though single readings can be large; an effect the other way counts as inactive or inconclusive. Bridge positions count the residues as written; N and C are the ends. Square brackets hold non-standard residues; d marks the D form. Side chains are listed from the residue outwards. Peptide text beside a SMILES is read from it. * marks the point of attachment. Phg(4-OMe) = COc1ccc([C@H](N)C(=O)O)cc1; d(aIle) = CC[C@H](C)[C@@H](N)C(=O)O; d(aThr) = C[C@@H](O)[C@@H](N)C(=O)O; NMeF = CN[C@@H](Cc1ccccc1)C(=O)O; Isobutyryl = CC(C)C(=O)*

Key:
[1] = OV-KATE Cancer Cell Toxicity qHTS against the NCATS CANVASS Library (AID 1347345); note: potency is the fitted concentration of half-maximal effect; for activity change, negative = cytotoxicity: % is set by controls: 0 for no effect and ±100 for the full control effect
Method in brief: (§1)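 Step one: seed 1000 cells per well. Step two: incubate 4 h. Step three: add test compounds in 11 concentrations. Step four: culture 72 h, then add CellTiter-Glo and record luminescence after 15min.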

[2] = HPAF-II Cancer Cell Toxicity qHTS against the NCATS CANVASS Library (AID 1347346); note: nearly all actives have a fitted effect of over 55% in size; note: potency is the fitted concentration of half-maximal effect; for activity change, negative = cytotoxicity: series mostly up to about 38 µM; % is set by controls: 0 for no effect and ±100 for the full control effect
Method in brief: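 Cytotoxicity read-out was CellTiter-Glo luminescence after 72 h at 37 degrees C exposure of HPAF-II cells (1000/well) to compounds in an 11-point titration.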

[3] = Panc-1005 Cancer Cell Toxicity qHTS against the NCATS CANVASS Library (AID 1347349); note: nearly all actives have a fitted effect of over 60% in size; note: potency is the fitted concentration of half-maximal effect; for activity change, negative = cytotoxicity: series mostly up to about 38 µM; % is set by controls: 0 for no effect and ±100 for the full control effect
Method in brief: as §1

[4] = SW1088 Cancer Cell Toxicity qHTS against the NCATS CANVASS Library (AID 1347350); note: nearly all actives have a fitted effect of over 75% in size; note: potency is the fitted concentration of half-maximal effect
Method in brief: as §1

[5] = U-118MG Cancer Cell Toxicity qHTS against the NCATS CANVASS Library (AID 1347351); note: potency is the fitted concentration of half-maximal effect
Method in brief: as §1

[6] = A2780 Cisplatin Sensitive Ovarian Cancer Cell Toxicity qHTS against the NCATS CANVASS Library (AID 1347353); note: nearly all actives have a fitted effect of over 60% in size; note: potency is the fitted concentration of half-maximal effect
Method in brief: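 Cisplatin-sensitive A2780 ovarian cells (750/well) received compound in 11 concentrations, and were incubated 72 h at 37 °C. ATP content was measured by ATPLite luminescence; bortezomib served as control.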

[7] = HEK293 24hr Apoptosis Induction qHTS against the NCATS CANVASS Library (AID 1347359); note: 0% is about no effect
Method in brief: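 HEK293 cells, 500 per well, exposed to an 11-point compound series for 24 hours at 37 degrees C. Caspase 3/7 activity read by Caspase-Glo luminescence (DEVD substrate) after 15 min at room temperature.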

[8] = target: Luciferin 4-monooxygenase (Photinus pyralis) (UniProt P08659); experiment: Firefly luciferase counterscreen qHTS: Assay Interference Panel against the NCATS CANVASS Library (AID 1347363); note: series mostly up to about 57 µM; 0% is about no effect
Method in brief: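 Purified P. pyralis luciferase (0.04 ug/mL, 4x reagent) added to Tris-acetate buffer with 0.013 mM D-luciferin, 0.013 mM ATP and 13.3 mM Mg-acetate; compounds preincubated 15 min, then luminescence read after 5 min, RT.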

[9] = target: Nuclear receptor subfamily 1 group I member 3 (Homo sapiens) (UniProt Q14994); experiment: qHTS for Constitutive Androstane Receptor (CAR) Antagonist screened against the NCATS CANVASS Library (AID 1347372);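 note: cells stimulated with 50 nM CITCO agonist so inhibition reflects antagonism; luciferase from CYP2B6 promoter reporter driven by hCAR in HepG2 cells; series mostly up to about 46 µM; % is set by controls: 0 for no effect and ±100 for the full control effect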
Method in brief: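 Luminescence readout (ONE-Glo, 30 min RT) of CYP2B6-2.2kb reporter in HepG2-hCAR cells after 24hr, 37C treatment with compound against 50 nM CITCO; CellTiter-Fluor viability read beforehand.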

[10] = Cytotoxicity qHTS for assessment of Hepg2 cells membrane integrity screened against the NCATS CANVASS Library (AID 1347387)
Method in brief: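 Membrane damage quantified as fluorescent LDH-release signal (ex 560, em 590 nm) in HepG2 cells treated 5 hr at 37C. qHTS format, 11 concentrations spanning 0.59 nM - 46 uM final, cells plated at 2000 per well the night before.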

[11] = qHTS for activators of dead-cell proteases activity screened against the NCATS CANVASS Library (AID 1347392);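 note: luminescence from protease leaking out of membrane-damaged cells cleaving impermeant substrate; 0% is about no effect; rising signal means more cytotoxicity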
Method in brief: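 HepG2, 2000 cells/well, 18 h attach; cpd 11-pt, 5 h 37C 5% CO2; CytoTox-Glo (AAF-aminoluciferin) 15 min RT; luminescence read.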

[12] = UWB1.289 Cancer Cell Toxicity qHTS against the NCATS CANVASS Library (AID 1347347); note: nearly all actives have a fitted effect of over 60% in size; note: potency is the fitted concentration of half-maximal effect
Method in brief: as §1

[13] = OV-SAHO Cancer Cell Toxicity qHTS against the NCATS CANVASS Library (AID 1347348); note: nearly all actives have a fitted effect of over 55% in size; note: potency is the fitted concentration of half-maximal effect
Method in brief: as §1

[14] = test system: NAD(P)H diaphorase (Clostridium kluyveri); experiment: Diaphorse counterscreen qHTS: Assay Interference Panel against the NCATS CANVASS Library (AID 1347362); note: potency is the fitted concentration of half-maximal effect; for activity change, negative = inhibition: 0% is about no effect
Method in brief: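 Clostridium kluyveri diaphorase in PBS + 0.01% Tween-20 preincubated 15 min with compounds. Resazurin and NADH then added for 5 min at room temperature in the dark; resorufin fluorescence read (ex 525, em 598).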

[15] = KB-8-5-11 Cancer Cell Toxicity qHTS against the NCATS CANVASS Library (AID 1347364); note: nearly all actives have a fitted effect of over 75% in size; note: potency is the fitted concentration of half-maximal effect
Method in brief: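 Viability read as CellTiter-Glo luminescence after 72 h at 37 °C, 5% CO2. 11-point compound series on 500 KB-8-5-11 cells/well in DMEM/10% FBS. Follow-up plating included 1 uM tariquidar in the medium.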

[16] = qHTS for Hypoxia signaling pathway (HIF-1) antagonists against the NCATS CANVASS Library (AID 1347374); note: nearly all actives have a fitted effect of over 60% in size; note: potency is the fitted concentration of half-maximal effect
Method in brief: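 Antagonism scored as loss of CoCl2-driven (60 uM stock added) HRE beta-lactamase signal, read by CCF4 FRET at 460/530 nm. Compounds were tested in an 11-point series on ME-180 reporter cells for 17 hrs at 37C, with parallel CellTiter-Glo cytotoxicity.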

[17] = DH5-alpha competent E. coli microbial cell viability qHTS against the NCATS CANVASS Library (AID 1347377); settings: outcome: dose series up to 46.1 µM unless noted
Method in brief: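 Bacterial viability as ATP-dependent luminescence (BacTiter-Glo), read after overnight 37 °C exposure of DH5-alpha competent E. coli to compounds in 11-point titration.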

[18] = qHTS for inhibitors of ER calcium dysfunction: SERCaMP assay screened against the NCATS CANVASS Library (AID 1347393); note: nearly all actives have a fitted effect of over 40% in size; note: potency is the fitted concentration of half-maximal effect;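 for activity change, negative = inhibition: series mostly up to about 77 µM; % is set by controls: 0 for no effect and ±100 for the full control effect; lower secreted reporter signal means inhibitor of ER calcium depletion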
Method in brief: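 SH-SY5Y GLuc-SERCaMP, 1000 cells/well, 4 h attach; cpd 16 h, 37C/5% CO2; thapsigargin (added as 6x 600 nM) 4 h; coelenterazine; luminescence. Reduced reporter release = ER Ca stabilization.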

[19] = qHTS for Hypoxia signaling pathway (HIF-1) agonists against the NCATS CANVASS Library (AID 1347375); note: 0% is about no effect
Method in brief: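 Beta-lactamase reporter under HRE control in ME-180 cells; compounds (11-point qHTS series) added after 5 hrs plating, then 17 hrs at 37C. FRET substrate read after 2 hr; same-well CellTiter-Glo luminescence gave viability and normalization.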

[20] = qHTS for activators of Nrf2/ARE signaling pathway screened against the NCATS CANVASS Library (AID 1347391); note: nearly all actives have a fitted effect of over 60% in size; note: potency is the fitted concentration of half-maximal effect; for activation: 0% is about no effect
Method in brief: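 Eleven-point qHTS, 16 h treatment of HepG2 cells carrying an ARE-driven beta-lactamase reporter; CCF4 ratio read (405 nm excitation, 460 and 530 nm emission), with CellTiter-Glo ATP luminescence for viability.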

Sequence of Luciferin 4-monooxygenase (Photinus pyralis) (P08659 whole entry, looked up): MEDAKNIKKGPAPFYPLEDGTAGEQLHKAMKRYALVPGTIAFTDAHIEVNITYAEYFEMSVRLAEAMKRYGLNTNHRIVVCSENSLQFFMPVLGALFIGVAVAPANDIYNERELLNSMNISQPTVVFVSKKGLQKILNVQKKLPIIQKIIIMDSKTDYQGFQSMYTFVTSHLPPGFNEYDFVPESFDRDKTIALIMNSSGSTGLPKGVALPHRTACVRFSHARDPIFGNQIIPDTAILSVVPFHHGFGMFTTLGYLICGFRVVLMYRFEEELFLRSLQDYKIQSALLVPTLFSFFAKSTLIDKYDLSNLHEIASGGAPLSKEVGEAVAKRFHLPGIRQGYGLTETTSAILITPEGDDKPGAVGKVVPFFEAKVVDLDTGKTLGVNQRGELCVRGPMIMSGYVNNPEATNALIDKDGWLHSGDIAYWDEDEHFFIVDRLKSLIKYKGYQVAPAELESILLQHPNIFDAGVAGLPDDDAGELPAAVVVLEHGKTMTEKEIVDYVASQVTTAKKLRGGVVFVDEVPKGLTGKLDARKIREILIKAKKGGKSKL
Sequence of Nuclear receptor subfamily 1 group I member 3 (Homo sapiens) (Q14994 whole entry, looked up): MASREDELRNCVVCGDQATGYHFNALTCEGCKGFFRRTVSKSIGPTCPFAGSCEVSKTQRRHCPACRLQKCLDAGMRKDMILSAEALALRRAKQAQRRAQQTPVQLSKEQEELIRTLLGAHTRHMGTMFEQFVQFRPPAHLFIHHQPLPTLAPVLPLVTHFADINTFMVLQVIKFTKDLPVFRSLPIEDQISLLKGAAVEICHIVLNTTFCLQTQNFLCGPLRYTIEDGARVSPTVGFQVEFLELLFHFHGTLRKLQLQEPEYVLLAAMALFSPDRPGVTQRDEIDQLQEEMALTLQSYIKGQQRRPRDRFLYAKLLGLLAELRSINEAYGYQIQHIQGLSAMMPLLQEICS

C=C(C)CC[C@H](Cc1c(O)cc(O)c2c1O[C@H](c1ccc(O)cc1)CC2=O)C(=C)C
active: Potency [4] 23.7 µM | Potency [6] 23.5 µM
inactive: Potency [1] | Potency [2] | Potency [3] | Potency [5] | Potency [7] | Potency [8] | Potency [9] | outcome [10] | Potency [11]

COc1cc2c(c(O)c1O)C(=O)c1c(coc1C)C2=O
inactive: Potency [7] | Potency [15] | Potency [9] | outcome [17] | Potency [11] | Potency [18]
active: Potency [1] 6.66 µM | Potency [12] 13.3 µM | Potency [13] 4.2 µM | Potency [3] 9.43 µM | Potency [4] 9.43 µM | Potency [5] 21.1 µM | Potency [6] 4.69 µM | Potency [14] 4.31 µM | Potency [16] 5.29 µM

C/C=C/C1C=CC2CC(C)CC(C)C2C1C(=O)CC(=O)NC(CO)C/C=C/CCCCC (centres undefined)
active: Potency [1] 10.6 µM | Potency [4] 14.9 µM | Potency [16] 29.8 µM | Potency [20] 16.6 µM | Potency [18] 6.09 µM
inactive: Potency [5] | Potency [8] | Potency [9] | outcome [19] | Potency [11]

CC(C)=CCC[C@]12c3cc4c(cc3CC[C@@]1(C)[C@H](C)CC[C@@H]2O)[nH]c1ccccc14
inactive: Potency [1] | Potency [5] | Potency [7] | Potency [14] | Potency [8] | Potency [9] | outcome [17] | Potency [20] | Potency [11]

C/C1=C/[C@@H](C)[C@H](O)[C@@H](O)/C=C/CC/C=C/C(=O)O[C@@H]1[C@H](C)C(=O)CCCC1CC(=O)NC(=O)C1
inactive: Potency [1] | Potency [12] | Potency [13] | Potency [3] | Potency [5] | Potency [6] | Potency [14] | Potency [8] | Potency [15] | Potency [9] | Potency [16] | outcome [19] | outcome [17] | outcome [10] | Potency [11] | Potency [18]

C/C=C(/C)c1c(Cl)c(O)c(C)c2c1Oc1c(Cl)c(O)c(Cl)c(C)c1C(=O)O2
inactive: Potency [1] | Potency [13] | Potency [3] | Potency [5] | Potency [14] | outcome [10] | Potency [20] | Potency [18]
active: Potency [4] 18.8 µM | Potency [16] 10.6 µM

C[C@]12CCC[C@](C)(C(=O)O)[C@@H]1CC[C@@]1(C)c3cocc3CC[C@H]21
inactive: Potency [1] | Potency [12] | Potency [13] | Potency [4] | Potency [5] | Potency [6] | Potency [7] | Potency [8] | Potency [15] | Potency [16] | outcome [19] | outcome [17] | Potency [18]

C=CC(CCCCC)C1C(=O)NC(=O)C1C(=O)C1C(/C=C/C)C=CC2CC(C(=O)O)CC(C)C21 (centres undefined)
inactive: Potency [1] | Potency [7] | Potency [9] | outcome [19] | outcome [10] | Potency [11] | Potency [18]
active: Potency [2] 9.43 µM | Potency [4] 9.43 µM | Potency [5] 21.1 µM | Potency [6] 7.43 µM | Potency [20] 3.31 µM

COc1cc(O)c(C(=O)[C@@H]2[C@H](CC=C(C)C)C(C)=CC[C@H]2c2ccccc2)c(O)c1
inactive: Potency [7] | outcome [10] | Potency [20] | Potency [11]
active: Potency [2] 13.3 µM | Potency [12] 13.3 µM | Potency [13] 23.6 µM | Potency [3] 9.43 µM | Potency [4] 5.95 µM | Potency [5] 7.49 µM | Potency [15] 16.6 µM

COc1cc(C2OCC3C(c4ccc(O)c(OC)c4)OCC23)ccc1O (centres undefined)
inactive: activity change, negative = cytotoxicity [1] -0.541% [at 7.64 µM] | activity change, negative = cytotoxicity [12] -13.2% [at 7.64 µM] | activity change, negative = cytotoxicity [13] -15.1% [at 7.64 µM] | activity change, negative = cytotoxicity [3] -5.51% [at 7.64 µM] | outcome [4] inactive [at 7.64 µM] | activity change, negative = cytotoxicity [5] -4.99% [at 7.64 µM] | outcome [6] inactive [at 9.19 µM] | activation [7] 6.68% [at 9.19 µM] | activity change, negative = inhibition [14] 1.68% [at 11.5 µM] | outcome [15] inactive [at 9.19 µM] | activity change, negative = inhibition [9] 9.55% [at 9.19 µM] | activation [19] -1.39% [at 7.64 µM] | outcome [17] inactive [at 9.19 µM] | cytotoxicity (LDH release) [10] 0.144 [at 9.19 µM] | activation (cytotoxicity) [11] 4.3% [at 9.19 µM] | activity change, negative = inhibition [18] 43.6% [at 15.3 µM]
active: Potency [20] 0.305 µM

CC[C@H](C)[C@H]1NC(=O)[C@@H](NC(=O)C(C)C)[C@@H](C)OC(=O)[C@H](COC(=O)CNC(C)=O)NC(=O)[C@@H]([C@@H](C)O)NC(=O)[C@H](Cc2ccccc2)N(C)C(=O)[C@H](c2ccc(OC)cc2)NC1=O (Isobutyryl-T[d(aIle)][Phg(4-OMe)][NMeF][d(aThr)]S([Gly-Ac]); ester 1-C)
inactive: Potency [1] | Potency [12] | Potency [13] | Potency [3] | Potency [4] | Potency [5] | Potency [6] | Potency [7] | Potency [14] | Potency [8] | Potency [15] | Potency [16] | outcome [19] | outcome [17] | outcome [10]

C[C@H]1C=C[C@H]2CCCC[C@@H]2[C@H]1C(=O)[C@H]1CC2=C(C(=O)O)CCN2C1=O
inactive: Potency [1] | Potency [12] | Potency [3] | Potency [5] | Potency [8] | Potency [15] | Potency [9] | Potency [16] | outcome [19] | outcome [17] | outcome [10] | Potency [11]
active: Potency [4] 16.8 µM | Potency [20] 16.6 µM | Potency [18] 19.3 µM
